Experimental data taken from PubChem BioAssay AID504339 (National Center for Advancing Translational Sciences (NCATS), 2011).
Among all 390,000 compounds or so, about 17,000 (4.4%) were called active. Roughly 8% stayed inconclusive and do not appear here. Many of the other results were omitted from the sample, so actives are more common in it than they were. A number with no mark means an inactive call. Calls come from the whole dose curve; as a rule, active = well fitted inhibition curve with a large enough effect; inconclusive = small, poorly fitted or top-dose-only effect; inactive = no such curve, though single readings can be large or run the other way.

target: Lysine-specific demethylase 4A (Homo sapiens) (UniProt O75164); experiment: qHTS Assay for Inhibitors of JMJD2A-Tudor Domain; details: AlphaScreen JMJD2A-Tudor / H3K4me3 peptide binding; series mostly up to 114 µM; activity change, negative = inhibition: at the top concentration; note: nearly all actives have a fitted effect of over 50% in size
Description: JMJD2A is a jumonji-domain-containing lysine demethylase that uses Fe(II) together with 2-OG to effect oxidative demethylation of histones. Methylation is one of many […] modification that affect epigenetic transcription. […] It is proposed that the functions of JmjD2A binding to the histones, is to maintain marks after they are installed and to spread the modifications by […], establishing a self-propagating cycle for rapid methylation over a large area of chromatin. […] Thus, small molecule targeting of the JMJD2A-tudor domain interaction with its target methylhistone mark is expected to enable sophisticated experiments probing the fine regulatory pathways leading to selective demethylation of a given methyllysine locus based on the methylation state of adjacent histone marks. A quantitative high throughput AlphaScreen has been developed to identify small molecule inhibitors based on a protocol published by NCGC and SGC [4].
Although AlphaScreen has significant advantages with its utility in a variety of epigenetic target assays, the primary screening data provided in this deposition should be used with caution due to the prevalence of screening artifacts. The top compound concentration tested was high (>100uM) in this assay, which increases number of actives and potential artifacts. An AlphaScreen counterscreen is highly recommended to be run against any putative actives to eliminate non-specific artifacts. Alternatively, one can use other AlphaScreen assays in PubChem to filter out promiscuous hits.
[1] Lee, J. et al. Distinct binding modes specify the recognition of methylated histone H3K4 and H4K20 by JMJD2A-tudor. Nat Struct Mol Biol. 15(1); 109-11. 2008. PMID: 18084306
[2] Yasgar, et al. Compound Management for Quantitative High-Throughput Screening. JALA. 2008 Apr;13(2):79-89. PMID: 18496600
[3] Inglese, et al. Quantitative high-throughput screening: a titration-based approach that efficiently identifies biological activities in large chemical libraries. Proc Natl Acad Sci. 1;103(31):11473-8. 2006. PMID: 16864780
[4] Quinn et al. A homogeneous method for investigation of methyl-dependent protein-protein interactions in epigenetics. Nucleic Acids Res., 38(2):e11. 2010. PMID: […]
[5] Baell,Holloway. New substructure filters for removal of pan assay interference compounds (PAINS) from screening libraries and for their exclusion in bioassays. J Med Chem. 53(7):2719-40. 2010. PMID: 20131845
NIH Molecular Libraries Probe Production Network [MLPCN]
NIH Chemical Genomics Center [NCGC]
Structural Genomics Consortium (SGC)
To each well of a 1,536w plate, 2ul of JMJD2A-Tudor (final 100nM) and 1ul biotinylated histone peptide methylated at Lys4 [b-H3(1-18)K4me3] (final 50nM) were added in 1x PBS buffer, pH 7.4, containing 0.01% Tween-20, using a nanoliter dispenser. Formation of a protein-peptide complex proceeded at room temperature for 30 min. A Kalypsys pin-tool transferred 23nl of library compound solution in DMSO to each well. Following a 30 min incubation of the protein-peptide complex with compounds at room temperature, a mixture of 40 µg/mL each streptavidin-coated donor and nickel chelate acceptor AlphaScreen beads (final 10 µg/mL) was added in a 1ul dispense for a final volume of 4ul, followed by a brief centrifugation (1000 rpm, 1 min). Plates were incubated protected from the light for 20 min at room temperature. Microplates were then read on an EnVision multilabel plate reader using the 1,536 plate HTS AlphaScreen aperture (excitation time 80 ms, measurement time 240 ms).
% is set by controls: 0 for no effect and ±100 for the full control effect; potency is the fitted concentration of half-maximal effect.

Sequence of Lysine-specific demethylase 4A (Homo sapiens) (O75164 whole entry, looked up, the tested form may be a part): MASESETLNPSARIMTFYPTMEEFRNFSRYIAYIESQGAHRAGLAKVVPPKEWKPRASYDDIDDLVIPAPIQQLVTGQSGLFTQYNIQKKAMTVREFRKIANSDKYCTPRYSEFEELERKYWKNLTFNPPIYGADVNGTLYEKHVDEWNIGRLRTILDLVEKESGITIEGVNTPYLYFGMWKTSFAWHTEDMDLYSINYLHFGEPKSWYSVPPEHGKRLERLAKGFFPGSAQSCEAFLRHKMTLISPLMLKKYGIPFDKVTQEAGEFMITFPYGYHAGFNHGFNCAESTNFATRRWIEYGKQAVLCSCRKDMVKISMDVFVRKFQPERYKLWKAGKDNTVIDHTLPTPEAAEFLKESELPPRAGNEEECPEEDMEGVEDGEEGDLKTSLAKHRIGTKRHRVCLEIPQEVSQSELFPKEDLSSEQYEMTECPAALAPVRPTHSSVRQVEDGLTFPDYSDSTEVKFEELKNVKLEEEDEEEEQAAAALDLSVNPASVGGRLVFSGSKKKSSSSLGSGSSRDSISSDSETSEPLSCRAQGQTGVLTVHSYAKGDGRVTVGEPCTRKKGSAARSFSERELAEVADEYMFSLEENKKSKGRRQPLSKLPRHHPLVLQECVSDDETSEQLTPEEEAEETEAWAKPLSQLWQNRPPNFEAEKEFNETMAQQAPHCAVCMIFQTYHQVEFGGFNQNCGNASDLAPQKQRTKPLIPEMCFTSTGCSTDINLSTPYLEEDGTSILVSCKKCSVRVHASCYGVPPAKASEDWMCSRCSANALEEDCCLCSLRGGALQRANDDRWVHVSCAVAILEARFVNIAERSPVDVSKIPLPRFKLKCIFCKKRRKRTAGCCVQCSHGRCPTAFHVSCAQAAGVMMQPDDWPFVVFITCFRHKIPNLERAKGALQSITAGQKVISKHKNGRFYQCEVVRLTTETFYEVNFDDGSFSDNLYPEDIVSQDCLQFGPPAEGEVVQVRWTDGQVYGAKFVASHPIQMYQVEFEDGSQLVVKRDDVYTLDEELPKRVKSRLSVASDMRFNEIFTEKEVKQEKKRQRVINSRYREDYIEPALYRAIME

Compound | activity change, negative = inhibition | Potency
COc1ccc(OC)c(-c2noc(N3CCN(c4cc(Cl)ccc4C)CC3)n2)c1 | -28.1% | –
O=C(CN1CCCCCC1)NCCN1C(=O)S/C(=C\c2ccccc2Cl)C1=O | -27.5% | –
Cc1ccccc1NC(=O)Cn1c(=O)n(CC2CCC(C(=O)NCCc3ccccc3)CC2)c(=O)c2ccccc21 (stereo not given) | 0.343% | –
Cc1ccc(S(=O)(=O)NCc2nc3nc(C)cc(C)n3n2)cc1 | -10.4% | –
CCCN(CCC)c1nc2c(C)cccn2c(=O)c1/C=C1/SC(=S)N(Cc2ccco2)C1=O | – | 35.5 µM (active)
Fc1ccc(CN2CCc3nc(Nc4ccccc4)ncc3C2)cc1F | -25.8% | –
CCN(CC)CCOc1ccc2c(c1)C(=NNC(=O)c1ccccn1)c1cc(OCCN(CC)CC)ccc1-2 | – | 25.1 µM (active)
COc1ccc(CC(=O)Nc2ccc(-c3nc4ccccc4s3)c(C)c2)cc1 | -18.3% | –
COc1ccc(CNC(=O)C2=Cc3cccc(OC)c3OC2)cc1OC | -21.4% | –
CC1CN(C(=O)N2CCC(C(=O)NCc3cccs3)CC2)c2ccccc2O1 (stereo not given) | 0% | –
Cc1ccccc1CCNC(=O)C1CCN(c2nc3ccccc3nc2C(F)(F)F)CC1 | -6.17% | –
Cc1c(Cl)cccc1NC(=O)c1noc2c1CCCC2 | 10.6% | –
Cc1ccc(-c2cnc(C3CC3)o2)cc1S(=O)(=O)Nc1cccc(C)c1C | -26.8% | –
CC(C)Cc1nc(N2CCOCC2)c(C#N)c2c1CCC2 | 60.8% | –
COc1cc(C(=O)N(Cc2ccc(N(C)C)cc2)C2CCS(=O)(=O)C2)cc(OC)c1OC (stereo not given) | -6.11% [at 11.4 µM] | –
Cc1ccc2nc(N3CCN(c4cccc(Cl)c4)CC3)c3nnnn3c2c1 | 15.9% | –
O=C(C1CC(=O)N(C2CCCCC2)C1)N1CCN(c2ccccc2)CC1 (stereo not given) | -33.1% | –
C#CCOCCOCCOCCNc1nc(N2CCN(C(=O)CCCCCCCCCCNC(=O)Cn3cc(CCCCCN)nn3)CC2)nc(N2CCN(C(=O)CCCCCCCCCCNC(=O)[C@H](CO)n3cc(CCCSC)nn3)CC2)n1 | – | 79.4 µM (active)
O=C(COC(=O)C1CCCO1)Nc1nc(-c2ccc(F)cc2)cs1 (stereo not given) | -6.9% | –
COc1cc(/C=C2\SC(=S)N(Nc3ncc(C(F)(F)F)cc3Cl)C2=O)cc(OC)c1OC | – | 44.7 µM (active)
COc1cc(OC)c(NC(=O)c2nc(-c3ccncc3)no2)cc1Cl | -1.64% | –
Cc1ccc2c(=O)c(C(=O)c3cccc(Cl)c3)cn(CC(=O)NCc3ccccc3)c2n1 | 0.962% | –
COC(=O)c1ccc(NC(=O)CCc2c(C)nc3c(c(C)nn3-c3ccc(C)cc3)c2C)cc1 | -3.02% | –
Cc1ccc2c(=O)c(C(=O)c3ccc(F)cc3)cn(CC(=O)NC3CCCCC3)c2n1 | -17.2% | –
CCOc1cccc(NC(=O)CSc2ncc(-c3ccc(Cl)cc3)[nH]2)c1 | -16.1% | –

Compound | activity change, negative = inhibition | Potency
CC(C)c1ccc(NS(=O)(=O)c2ccc3[nH]cc(C(=O)NC4CCCC4)c(=O)c3c2)cc1 | -34% | –
COc1cc(/C=N\Nc2nc(-c3cccs3)c(NC(C)=O)s2)ccc1O | – | 25.1 µM (active)
O=S(=O)(Nc1ccc(O)c2ccccc12)c1ccc(OC(F)(F)F)cc1 | – | 50.1 µM (active)
COc1ccc2c(C)c(CCC(=O)NCc3ccc(OC)c(OC)c3)c(=O)oc2c1 | -14.2% | –
Cc1ccc(C(=O)N/C(=C/c2cccs2)C(=O)NCC2CCCO2)cc1 (stereo not given) | -4.23% | –
Cc1cc(/C=C(/C#N)C(=O)Nc2ccc(Cl)cc2)c(C)n1-c1cccnc1 | -11.6% | –
Cc1c(-c2nc(-c3ccc4c(c3)OCO4)no2)nnn1-c1ccc(Br)cc1F | -11.4% | –
O=C(Nc1ccc2nc(SCC(=O)N3CCCc4ccccc43)sc2c1)c1ccc(F)cc1 | -17.2% | –
O=C(Nc1nc(-c2ccncc2)cs1)C1COc2ccccc2O1 (stereo not given) | – | 50.1 µM (active)
CCOC(=O)C1(CCOc2ccccc2)CCN(Cc2cc(OC)cc(OC)c2)CC1 | -11.6% | –
CCOc1ccccc1CNCc1c(C(=O)O)c(C)n(Cc2ccc(C)cc2)c1C | -13.4% | –
CCOc1ccc(-n2c(C)nc3c(cnn3-c3ccc(C)cc3)c2=O)cc1 | 2% | –
CCCOc1ccccc1-c1nc(SCCC(=O)O)n[nH]1 | -21.8% | –
CCc1nnc(NC(=O)c2ccc(S(=O)(=O)NC3CCCCC3)cc2)s1 | -5.81% | –
COc1ccc(S(=O)(=O)N2CCCC(C(=O)N3CCN(C)CC3)C2)cc1C (stereo not given) | -6.21% | –
COc1ccc(-c2nn(CC(=O)Nc3ccccc3F)c3c2cnc2ccc(F)cc23)cc1 | -7.67% | –
CCOc1ccc(N2C(=O)CN(c3cccc4ccccc34)C2=S)cc1 | 1.34% | –
CC(C)(C)OC(=O)N1CCC(c2c(C(=O)N3CCc4ccccc4C3)cnn2-c2ccc(F)cc2)CC1 | -18.4% | –
C=CC(=O)Nc1ccc(Nc2ccnc(Nc3ccc(N4CCN(C)CC4)cc3)n2)cc1 | – | 31.6 µM (active)
CSc1ccc(C2c3c(oc4ccccc4c3=O)C(=O)N2CCCN2CCOCC2)cc1 (stereo not given) | -7.22% | –
O=C(c1cc(-c2ccc(Cl)cc2)on1)N1CCN(c2ccccc2)CC1 | -7.59% | –
Cc1ccccc1Nc1nn2c(=O)c3ccc(C(=O)NCCc4ccc(Cl)cc4)cc3nc2s1 | -9.31% | –
CSCCC(C(=O)NC1=NCCS1)N1C(=O)c2ccccc2C1=O (stereo not given) | – | 79.4 µM (active)
COc1ccc(OCCCCN2CCC(C)CC2)cc1 | – | 20 µM (active)
Cc1cc(=O)c2cc(C(=O)Nc3cccc(C)c3C)ccc2[nH]1 | -3.31% | –
